# Measured values reported in the supplement of paper PMC10849652.
# Of roughly 8,800 targets only a part is listed; those with a hit were picked by preference. About 0.5% of all pairs of compound and target were hits.
# Columns and labels:
# Assay in all cases: log2 fold change, soluble protein after heating vs DMSO (PISA); higher = thermal stabilisation; K562 lysate, 10 uM; active = over 0.2 and 3.5 SD of the protein, either way, in both replicates (recomputed)
# [1] = compound: C#Cc1cccc(Nc2ncnc3cc(OCCOC)c(OCCOC)cc23)c1 [erlotinib]
# Summary of the method: (§1)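 Soluble protein was defined as the supernatant remaining after 21,000xg for 90 min, following pooling of heated aliquots and adjustment to 0.5% NP-40 at 4°C. Before that, crude K562 extract at 1 mg/mL protein in PBS pH 7.4 with 1 mM MgCl2 was treated with 10 μM compound for 30 min and heated for 3 min across 48°C-58°C. Quantification used TMTpro 16plex LC-MS/MS with channel sums equalised, and values are log-two fold changes in thermal stability relative to solvent controls from duplicates.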
# [2] = compound: C/C(=N\NC(=O)C1=CC(=CC=C1)S(=O)(=O)N2CCOCC2)/C3=C(C=CC(=C3)Cl)O
# Summary of the method: as §1
# [3] = compound: C1=CC(=CC=C1C2=NC3=C(N2)C=C(C=C3)C(=O)N)OC4=CC=C(C=C4)Cl
# Summary of the method: as §1
# [4] = compound: C1=CC2=C(C=CC(=C2)/C=C\3/C(=O)NC(=NCC4=CC=CS4)S3)N=C1
# Summary of the method: as §1
# [5] = compound: C1=CC2=NC=CN=C2C=C1/C=C/3\C(=O)NC(=O)S3
# Summary of the method: as §1
# [6] = compound: C1=CC=C(C=C1)C2=NC(=C(N2)C3=CC=NC=C3)C4=CC(=C(C=C4)Cl)O
# Summary of the method: as §1
# [7] = compound: C1=CC=C2C(=C1)C3=NNC4=CC=CC(=C43)C2=O
# Summary of the method: as §1
# [8] = compound: C1CCN(C1)C(=O)NC2=CC=CC(=C2)NC3=NC=C(C(=N3)NCCC4=CN=CN4)Br
# Summary of the method: as §1
# [9] = compound: C1CN(CCC1(CC2=CC=C(C=C2)Cl)N)C3=NC=NC4=C3C=CN4
# Summary of the method: as §1
# [10] = compound: C1COCCN1CCN2C3=CC=CC=C3N=C2NC(=O)C4=CC(=CC=C4)[N+](=O)[O-] [IRAK-1-4 Inhibitor I]
# Summary of the method: as §1
# Chain of UniProt Q07157 (Q07157 whole entry, looked up): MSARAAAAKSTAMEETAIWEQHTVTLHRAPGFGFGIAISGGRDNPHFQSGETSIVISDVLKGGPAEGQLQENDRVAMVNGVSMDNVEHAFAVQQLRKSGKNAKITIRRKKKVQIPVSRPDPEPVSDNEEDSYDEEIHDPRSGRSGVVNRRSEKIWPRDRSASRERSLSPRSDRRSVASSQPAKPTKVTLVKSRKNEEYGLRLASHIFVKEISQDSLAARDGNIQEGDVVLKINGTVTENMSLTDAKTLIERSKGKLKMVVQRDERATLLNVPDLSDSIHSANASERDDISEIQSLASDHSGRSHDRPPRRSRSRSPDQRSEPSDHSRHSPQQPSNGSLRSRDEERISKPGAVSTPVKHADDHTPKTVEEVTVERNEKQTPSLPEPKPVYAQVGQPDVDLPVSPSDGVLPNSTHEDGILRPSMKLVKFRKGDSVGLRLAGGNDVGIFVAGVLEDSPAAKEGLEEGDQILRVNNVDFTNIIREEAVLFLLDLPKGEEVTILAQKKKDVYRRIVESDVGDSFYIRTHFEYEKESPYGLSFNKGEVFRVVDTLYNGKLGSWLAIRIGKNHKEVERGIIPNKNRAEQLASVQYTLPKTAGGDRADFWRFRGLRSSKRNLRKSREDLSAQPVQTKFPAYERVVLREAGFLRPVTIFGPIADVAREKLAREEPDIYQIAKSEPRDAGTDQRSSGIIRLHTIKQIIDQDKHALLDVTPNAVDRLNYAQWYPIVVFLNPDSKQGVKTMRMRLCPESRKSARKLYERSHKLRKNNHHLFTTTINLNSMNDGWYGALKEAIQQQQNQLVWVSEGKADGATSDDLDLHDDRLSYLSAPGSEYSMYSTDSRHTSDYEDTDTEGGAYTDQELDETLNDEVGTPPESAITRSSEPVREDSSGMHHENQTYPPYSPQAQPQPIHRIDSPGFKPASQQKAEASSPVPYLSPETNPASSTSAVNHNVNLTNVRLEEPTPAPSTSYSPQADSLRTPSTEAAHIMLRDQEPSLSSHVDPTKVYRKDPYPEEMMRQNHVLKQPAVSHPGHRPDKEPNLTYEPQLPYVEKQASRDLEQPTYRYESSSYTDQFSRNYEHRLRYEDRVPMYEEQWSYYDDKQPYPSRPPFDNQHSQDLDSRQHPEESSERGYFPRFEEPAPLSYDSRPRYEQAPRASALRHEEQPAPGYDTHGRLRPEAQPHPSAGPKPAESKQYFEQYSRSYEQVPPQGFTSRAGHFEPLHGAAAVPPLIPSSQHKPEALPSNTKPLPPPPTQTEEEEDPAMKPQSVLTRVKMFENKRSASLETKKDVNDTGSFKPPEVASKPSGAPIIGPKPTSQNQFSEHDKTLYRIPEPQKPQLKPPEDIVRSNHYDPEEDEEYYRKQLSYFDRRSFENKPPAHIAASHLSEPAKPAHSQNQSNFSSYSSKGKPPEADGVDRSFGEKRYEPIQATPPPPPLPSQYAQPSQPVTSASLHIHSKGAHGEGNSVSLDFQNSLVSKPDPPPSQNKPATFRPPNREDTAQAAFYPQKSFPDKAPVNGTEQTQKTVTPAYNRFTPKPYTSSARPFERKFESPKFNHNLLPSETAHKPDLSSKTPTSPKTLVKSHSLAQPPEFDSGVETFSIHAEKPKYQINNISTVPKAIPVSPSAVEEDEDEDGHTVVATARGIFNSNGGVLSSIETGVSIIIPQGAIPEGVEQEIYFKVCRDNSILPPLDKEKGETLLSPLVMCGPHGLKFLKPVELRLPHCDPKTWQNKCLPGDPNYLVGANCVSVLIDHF
# Chain of UniProt A6NFQ2 (A6NFQ2 whole entry, looked up): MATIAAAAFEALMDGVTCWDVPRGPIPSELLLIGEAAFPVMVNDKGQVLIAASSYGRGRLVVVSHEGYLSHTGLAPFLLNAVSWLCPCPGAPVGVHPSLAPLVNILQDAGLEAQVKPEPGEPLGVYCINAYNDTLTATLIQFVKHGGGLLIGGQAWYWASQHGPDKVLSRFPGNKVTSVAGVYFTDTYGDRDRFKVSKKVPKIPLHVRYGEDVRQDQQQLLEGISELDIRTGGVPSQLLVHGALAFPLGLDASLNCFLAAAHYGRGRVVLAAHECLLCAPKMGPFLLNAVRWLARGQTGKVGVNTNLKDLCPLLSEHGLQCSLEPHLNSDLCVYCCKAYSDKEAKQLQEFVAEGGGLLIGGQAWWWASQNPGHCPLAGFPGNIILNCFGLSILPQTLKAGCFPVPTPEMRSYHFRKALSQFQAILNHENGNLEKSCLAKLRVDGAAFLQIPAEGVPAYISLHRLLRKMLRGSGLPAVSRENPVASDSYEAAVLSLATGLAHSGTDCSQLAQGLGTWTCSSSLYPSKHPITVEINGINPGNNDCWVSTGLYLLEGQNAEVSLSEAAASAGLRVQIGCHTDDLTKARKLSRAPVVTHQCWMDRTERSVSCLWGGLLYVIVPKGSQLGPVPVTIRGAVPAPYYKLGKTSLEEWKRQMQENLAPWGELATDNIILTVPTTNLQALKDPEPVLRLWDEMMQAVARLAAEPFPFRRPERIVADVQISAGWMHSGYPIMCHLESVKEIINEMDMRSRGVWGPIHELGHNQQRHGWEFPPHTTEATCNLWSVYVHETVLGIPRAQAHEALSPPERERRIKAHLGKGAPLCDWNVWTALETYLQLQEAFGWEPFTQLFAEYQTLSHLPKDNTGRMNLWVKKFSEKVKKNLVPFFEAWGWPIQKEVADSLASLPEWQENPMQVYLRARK
# Chain of UniProt Q01085 (Q01085 whole entry, looked up): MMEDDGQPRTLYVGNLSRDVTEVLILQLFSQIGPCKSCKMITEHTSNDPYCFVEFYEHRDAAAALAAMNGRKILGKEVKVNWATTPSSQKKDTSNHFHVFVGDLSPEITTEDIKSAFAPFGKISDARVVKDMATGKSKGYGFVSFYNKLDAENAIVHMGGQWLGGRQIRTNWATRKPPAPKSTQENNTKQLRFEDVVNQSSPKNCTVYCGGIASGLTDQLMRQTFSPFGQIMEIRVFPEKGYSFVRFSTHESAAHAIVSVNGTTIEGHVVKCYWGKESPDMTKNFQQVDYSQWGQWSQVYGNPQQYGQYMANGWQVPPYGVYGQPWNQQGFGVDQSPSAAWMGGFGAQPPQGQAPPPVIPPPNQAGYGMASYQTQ
# Chain of UniProt Q92547 (Q92547 whole entry, looked up): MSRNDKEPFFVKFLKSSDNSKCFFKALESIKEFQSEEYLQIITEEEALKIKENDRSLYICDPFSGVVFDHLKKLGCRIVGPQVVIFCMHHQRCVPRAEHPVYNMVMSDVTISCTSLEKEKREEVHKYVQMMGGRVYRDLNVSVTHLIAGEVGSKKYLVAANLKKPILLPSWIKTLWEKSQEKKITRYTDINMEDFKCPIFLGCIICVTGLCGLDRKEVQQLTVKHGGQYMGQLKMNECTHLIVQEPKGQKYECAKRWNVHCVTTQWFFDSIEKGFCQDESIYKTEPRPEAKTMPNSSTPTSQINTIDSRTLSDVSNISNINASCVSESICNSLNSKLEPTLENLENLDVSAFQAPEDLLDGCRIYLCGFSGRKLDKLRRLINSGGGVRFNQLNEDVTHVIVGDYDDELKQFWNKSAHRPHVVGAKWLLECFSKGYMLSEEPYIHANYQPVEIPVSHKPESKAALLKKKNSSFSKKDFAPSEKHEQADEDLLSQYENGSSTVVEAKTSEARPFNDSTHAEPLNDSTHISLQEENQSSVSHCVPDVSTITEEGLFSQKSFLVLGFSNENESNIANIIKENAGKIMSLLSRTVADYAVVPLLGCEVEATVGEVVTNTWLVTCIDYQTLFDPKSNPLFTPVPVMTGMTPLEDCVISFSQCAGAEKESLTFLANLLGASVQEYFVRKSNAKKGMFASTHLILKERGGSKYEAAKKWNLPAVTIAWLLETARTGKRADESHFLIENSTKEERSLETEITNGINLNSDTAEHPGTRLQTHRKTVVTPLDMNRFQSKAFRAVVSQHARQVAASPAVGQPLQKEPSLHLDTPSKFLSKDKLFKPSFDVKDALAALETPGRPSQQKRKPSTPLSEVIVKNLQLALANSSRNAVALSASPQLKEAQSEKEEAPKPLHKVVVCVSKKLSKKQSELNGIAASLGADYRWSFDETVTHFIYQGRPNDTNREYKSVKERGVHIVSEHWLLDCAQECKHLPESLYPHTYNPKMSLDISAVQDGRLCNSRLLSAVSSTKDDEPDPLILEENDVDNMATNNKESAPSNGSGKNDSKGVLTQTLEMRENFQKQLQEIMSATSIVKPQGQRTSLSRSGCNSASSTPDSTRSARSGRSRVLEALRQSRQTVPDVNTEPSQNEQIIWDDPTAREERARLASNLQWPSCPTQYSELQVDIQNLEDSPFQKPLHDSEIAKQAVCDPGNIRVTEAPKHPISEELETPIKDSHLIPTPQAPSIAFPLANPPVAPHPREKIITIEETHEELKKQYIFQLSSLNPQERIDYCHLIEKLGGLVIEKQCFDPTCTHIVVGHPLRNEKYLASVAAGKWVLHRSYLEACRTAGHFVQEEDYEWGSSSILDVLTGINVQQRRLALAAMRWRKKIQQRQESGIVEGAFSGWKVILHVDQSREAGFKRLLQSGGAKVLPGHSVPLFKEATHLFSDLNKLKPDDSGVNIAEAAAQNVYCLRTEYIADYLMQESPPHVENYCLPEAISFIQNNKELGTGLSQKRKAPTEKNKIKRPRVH
# Chain of UniProt P68366 (P68366 whole entry, looked up): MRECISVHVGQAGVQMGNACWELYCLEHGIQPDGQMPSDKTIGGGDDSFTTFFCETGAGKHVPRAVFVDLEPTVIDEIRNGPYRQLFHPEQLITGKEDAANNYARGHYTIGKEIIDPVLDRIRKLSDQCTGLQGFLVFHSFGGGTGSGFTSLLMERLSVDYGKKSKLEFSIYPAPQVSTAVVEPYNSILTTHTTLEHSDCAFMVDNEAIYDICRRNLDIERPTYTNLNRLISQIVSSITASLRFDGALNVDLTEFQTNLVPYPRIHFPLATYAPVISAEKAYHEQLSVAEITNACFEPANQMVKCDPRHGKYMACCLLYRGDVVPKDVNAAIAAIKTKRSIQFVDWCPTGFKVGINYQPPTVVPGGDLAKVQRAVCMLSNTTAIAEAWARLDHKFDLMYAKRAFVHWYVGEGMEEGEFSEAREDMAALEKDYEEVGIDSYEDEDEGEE
Target,log2 fold change [1],log2 fold change [2],log2 fold change [3],log2 fold change [4],log2 fold change [5],log2 fold change [6],log2 fold change [7],log2 fold change [8],log2 fold change [9],log2 fold change [10]
TFCP2 (UniProt Q12800),-0.035 (inactive),0.08 (inactive),-0.115 (inactive),0.01 (inactive),-0.042 (inactive),-0.007 (inactive),-0.02 (inactive),-0.038 (inactive),-0.044 (inactive),0.035 (inactive)
UBE2H (UniProt P62256),-0.002 (inactive),-0.002 (inactive),0.009 (inactive),0.008 (inactive),0.014 (inactive),0.029 (inactive),0.019 (inactive),0.013 (inactive),-0.036 (inactive),-0.026 (inactive)
TCAF2 (UniProt A6NFQ2),-0.006 (inactive),-0.218 (inactive),-0.003 (inactive),-0.059 (inactive),-0.038 (inactive),-0.027 (inactive),-0.033 (inactive),-0.022 (inactive),-0.047 (inactive),-0.005 (inactive)
TOPBP1 (UniProt Q92547),0.004 (inactive),-0.056 (inactive),-0.034 (inactive),0.018 (inactive),0.002 (inactive),0.003 (inactive),-0.009 (inactive),-0.134 (inactive),0.072 (inactive),-0.006 (inactive)
TCF12 isoform 3 (UniProt Q99081),-0.001 (inactive),-0.025 (inactive),0.081 (inactive),0.006 (inactive),-0.004 (inactive),-0.017 (inactive),0.003 (inactive),-0.063 (inactive),0.006 (inactive),0.051 (inactive)
TTLL12 (UniProt V9GY16),0.144 (inactive),0.13 (inactive),-0.193 (inactive),-0.05 (inactive),0.074 (inactive),-0.061 (inactive),-0.072 (inactive),-0.167 (inactive),0.128 (inactive),0.229 (inactive)
UBP1 (UniProt Q9NZI7),0.018 (inactive),-0.109 (inactive),-0.095 (inactive),0.048 (inactive),0.016 (inactive),0.01 (inactive),0.032 (inactive),-0.034 (inactive),-0.017 (inactive),0.029 (inactive)
TTC4 (UniProt O95801),0.01 (inactive),0.013 (inactive),0.001 (inactive),0.003 (inactive),0.005 (inactive),0.007 (inactive),-0.038 (inactive),-0.029 (inactive),0.025 (inactive),-0.008 (inactive)
UBL4A (UniProt P11441),-0.04 (inactive),0.014 (inactive),-0.069 (inactive),0.005 (inactive),0.087 (inactive),0.021 (inactive),0.04 (inactive),0.024 (inactive),-0.028 (inactive),-0.042 (inactive)
TBL3 (UniProt Q12788),0.082 (inactive),-0.001 (inactive),-0.071 (inactive),0.037 (inactive),0.012 (inactive),0.017 (inactive),0.043 (inactive),0.074 (inactive),-0.016 (inactive),0.01 (inactive)
TOX4 (UniProt O94842),-0.016 (inactive),-0.025 (inactive),0.049 (inactive),0.037 (inactive),-0.052 (inactive),0.04 (inactive),-0.003 (inactive),-0.014 (inactive),0.053 (inactive),-0.025 (inactive)
TMPO (UniProt P42167),-0.016 (inactive),0.021 (inactive),-0.021 (inactive),-0.027 (inactive),0.014 (inactive),-0.029 (inactive),-0.073 (inactive),-0.019 (inactive),-0.032 (inactive),-0.002 (inactive)
TIAL1 isoform 2 (UniProt Q01085),0.015 (inactive),-0.001 (inactive),0.023 (inactive),-0.015 (inactive),-0.019 (inactive),-0.035 (inactive),0.059 (inactive),0 (inactive),0.017 (inactive),0.058 (inactive)
TMEM70 (UniProt Q9BUB7),-0.018 (inactive),-0.003 (inactive),-0.106 (inactive),0.03 (inactive),0.038 (inactive),-0.073 (inactive),0.011 (inactive),0.006 (inactive),-0.028 (inactive),0.086 (inactive)
TRAPPC9 isoform 2 (UniProt Q96Q05),0.033 (inactive),0.113 (inactive),-0.01 (inactive),0.006 (inactive),-0.04 (inactive),-0.012 (inactive),-0.005 (inactive),0.027 (inactive),0.034 (inactive),0.027 (inactive)
TPST2 (UniProt O60704),-0.064 (inactive),-0.062 (inactive),0.042 (inactive),0.049 (inactive),-0.002 (inactive),-0.016 (inactive),-0.06 (inactive),0.015 (inactive),0.032 (inactive),-0.038 (inactive)
TIMELESS (UniProt Q9UNS1),0.023 (inactive),0.069 (inactive),-0.083 (inactive),-0.003 (inactive),-0.002 (inactive),-0.001 (inactive),-0.068 (inactive),-0.018 (inactive),0 (inactive),-0.032 (inactive)
UBXN6 (UniProt Q9BZV1),-0.02 (inactive),0.001 (inactive),0.001 (inactive),-0.024 (inactive),0.006 (inactive),0.036 (inactive),-0.073 (inactive),0 (inactive),-0.005 (inactive),-0.007 (inactive)
TTK (UniProt P33981),-0.032 (inactive),-0.1 (inactive),0.09 (inactive),-0.034 (inactive),0.004 (inactive),0.039 (inactive),0.258 (inactive),0.054 (inactive),-0.039 (inactive),-0.032 (inactive)
TUBA1C (UniProt Q9BQE3),0.007 (inactive),-0.028 (inactive),0.044 (inactive),-0.019 (inactive),-0.012 (inactive),0.031 (inactive),-0.077 (inactive),-0.008 (inactive),0.014 (inactive),0.04 (inactive)
TUBB6 (UniProt K7ES63),-0.19 (inactive),0.058 (inactive),-0.06 (inactive),0.047 (inactive),-0.01 (inactive),-0.154 (inactive),-0.029 (inactive),-0.19 (inactive),-0.22 (inactive),0.048 (inactive)
TJP1 isoform 2 (UniProt Q07157),-0.002 (inactive),0 (inactive),0.037 (inactive),-0.007 (inactive),-0.082 (inactive),-0.018 (inactive),-0.041 (inactive),-0.075 (inactive),0.039 (inactive),0.015 (inactive)
TTLL12 (UniProt Q14166),0.006 (inactive),0.049 (inactive),-0.047 (inactive),0.036 (inactive),0.027 (inactive),0.005 (inactive),-0.023 (inactive),0 (inactive),0.021 (inactive),-0.016 (inactive)
TRMT10A (UniProt Q8TBZ6),-0.003 (inactive),-0.26 (inactive),-0.007 (inactive),-0.018 (inactive),-0.024 (inactive),0.018 (inactive),0.252 (active),-0.017 (inactive),0.044 (inactive),0.044 (inactive)
TJP1 (UniProt G3V1L9),0.169 (inactive),0.199 (inactive),0.087 (inactive),-0.119 (inactive),-0.068 (inactive),0.014 (inactive),0.063 (inactive),–,–,0.047 (inactive)
TUBA4A (UniProt P68366),0.074 (inactive),0.019 (inactive),-0.017 (inactive),-0.034 (inactive),-0.01 (inactive),-0.036 (inactive),-0.017 (inactive),0 (inactive),0.036 (inactive),0.032 (inactive)
TFPI (UniProt P10646),-0.069 (inactive),0.093 (inactive),0.011 (inactive),0.089 (inactive),-0.141 (inactive),-0.02 (inactive),-0.232 (inactive),-0.096 (inactive),0.065 (inactive),0.003 (inactive)
